Experimental data published in PubChem BioAssay (Tox21).
Records with an inconclusive call do not appear. A call without a number means that no potency is given here. Activity calls are given as the source filed them. Unless noted, calls come from the whole dose curve.

Biological target: Nuclear receptor ROR-gamma (Homo sapiens) (UniProt P51449)
Assay: qHTS assay to identify small molecule antagonists of the retinoid-related orphan receptor gamma (ROR-gamma) signaling pathway (AID 1159521; active = well fitted inhibition curve with a large enough effect in the repeat runs; note: nearly all actives have a fitted effect of over 50% in size; note: potency is the fitted concentration of half-maximal effect;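 for activity change, negative = inhibition: CHO cells with doxycycline inducible ROR-gamma driving an RORE luciferase reporter; top concentration of the series differs between compounds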)
Settings: Tet-on RORgamma CHO cells, RORE-luciferase, 16 h; series mostly up to 92.4 µM
Method in brief: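 Luminescence readout (ONE-Glo, 30 min RT) after 16 h doxycycline induction; loss of signal scored as antagonism. CHO cells with TET-inducible RORγ and RORE-LUC reporter; compounds added 2 h before 1 uM final doxycycline.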

SMILES | Potency | activity change, negative = inhibition
COC(=O)c1ccccc1OC | inactive | 
c1cnccn1 | inactive | 
O=[N+]([O-])c1ccc(F)c(Cl)c1 | inactive | 
CCCC[P+](C)(CCCC)CCCC | inactive | 
Cc1nc2n(c(=O)c1CCN1CCC(c3noc4cc(F)ccc34)CC1)CCCC2 | inactive | 
O[C@@H]([C@H](O)[C@H](O)CBr)[C@H](O)CBr | inactive | 
O=C(O)c1ccc2cc(C(=O)O)ccc2c1 | inactive | 
CCCCCCOC(=O)C(C)CC (stereo unspecified) | inactive | 
O=[N+]([O-])c1ccc(O)cc1C(F)(F)F | 7.7 µM (active) | 
C=Cc1cccc(C)c1 | inactive | 
O=C(/C=C/c1ccc(O)c(O)c1)O[C@@H](C(=O)O)[C@@H](OC(=O)/C=C/c1ccc(O)c(O)c1)C(=O)O | inactive | 
CCc1cccc(CC)c1NC(=O)CN(CC(=O)O)CC(=O)O | inactive | 
CCCCCCCC | inactive | 
COC1=C(OC)C(=O)C(CCCCCCCCCCO)=C(C)C1=O | 18.8 µM (active) | 
CC(C)CCOC(=O)/C=C/c1ccccc1 | inactive | 
Cc1ccc(-c2ccccc2)cc1 | inactive | 
CCCCCCCCCCOC(=O)c1ccccc1C(=O)OCCCCCCCC | inactive | 
C=CC(C)(CCC=C(C)C)OC=O (stereo unspecified) | inactive | 
CC(CO)Oc1ccccc1 (stereo unspecified) | inactive | 
CC(C)=CCC1=C(O)c2ccccc2C(=O)C1=O | 13.6 µM (active) | 
OC12N=C(c3ccccc3)SC1Cc1cc(Cl)ccc12 (stereo unspecified) | inactive | 
O=C(O)c1cc(=O)c2ccccc2o1 | inactive | 
CC(=O)c1ccc(C(C)=O)cc1 | inactive | 
CC[N+](CC)(CC)CCOC(=O)C(C1CCCC1)C1CCCC1 | inactive | 
CC(C)(C)CC(C)(C)c1ccc(Nc2ccc(C(C)(C)CC(C)(C)C)cc2)cc1 |  | 1.61% [at 8.39 µM] (inactive)
NC(=O)c1cccc([N+](=O)[O-])c1 | inactive | 

System: not listed separately
Assay: qHTS assay to identify small molecule agonists of the AP-1 signaling pathway - cell viability counter screen (AID 1159525); note: nearly all actives have a fitted effect of over 55% in size
Settings: ME-180 (cervical carcinoma) AP-1-bla cells viability, ATP luminescence, 5 h; series mostly up to 76.8 µM
Method in brief: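 Luminescent ATP readout (Cell Titer Glo, 30 min RT), normalised to DMSO and tetra n-octyl ammonium bromide controls. Cells were ME-180 AP-1-bla in 0.5% dialyzed FBS Opti-MEM, with a 5 h, 37 °C compound exposure.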

SMILES | Potency | viability change, negative = cytotoxic
CC(=O)[C@H]1CC[C@H]2[C@@H]3CCC4=CC(=O)CC[C@]4(C)[C@H]3CC[C@]12C | inactive | 
COC(=O)c1ccccc1OC | inactive | 
c1cnccn1 | inactive | 
COc1cc2nc(N3CCN(C(=O)c4ccco4)CC3)nc(N)c2cc1OC |  | -7.1% [at 15.8 µM] (inactive)
O=[N+]([O-])c1ccc(F)c(Cl)c1 | inactive | 
CCCC[P+](C)(CCCC)CCCC | inactive | 
Cc1nc2n(c(=O)c1CCN1CCC(c3noc4cc(F)ccc34)CC1)CCCC2 | inactive | 
O[C@@H]([C@H](O)[C@H](O)CBr)[C@H](O)CBr | inactive | 
[Cu+] | inactive | 
Cc1ccc(O)c(O)c1 | inactive | 
O=C(O)c1ccc2cc(C(=O)O)ccc2c1 | inactive | 
CCCCCCOC(=O)C(C)CC (stereo unspecified) | inactive | 
O=[N+]([O-])c1ccc(O)cc1C(F)(F)F | inactive | 
O=c1[nH]c2ccccc2n1CCCN1CCN(C(c2ccccc2)c2ccccc2)CC1 | inactive | 
C=Cc1cccc(C)c1 | inactive | 
O=C(/C=C/c1ccc(O)c(O)c1)O[C@@H](C(=O)O)[C@@H](OC(=O)/C=C/c1ccc(O)c(O)c1)C(=O)O | inactive | 
CCc1cccc(CC)c1NC(=O)CN(CC(=O)O)CC(=O)O | inactive | 
CCCc1ccc(OCC(=O)N2CCN(C(=O)COc3ccc(CCC)cc3OC)CC2)c(OC)c1 | inactive | 

SMILES | Potency | viability change, negative = cytotoxic
CCCCCCCC | inactive | 
CC(C)CCOC(=O)/C=C/c1ccccc1 | inactive | 
CCCCN(CCCC)CC(O)c1cc(Cl)cc2c1-c1ccc(Cl)cc1/C2=C/c1ccc(Cl)cc1 (stereo unspecified) | inactive | 
COc1ccc(-c2coc3cc(O)ccc3c2=O)cc1 | inactive | 
Oc1cc(Cl)cc(Cl)c1Cl | inactive | 
Cc1ccc(-c2ccccc2)cc1 | inactive | 
C/C=C/C=C/COC(=O)C(C)C | inactive | 
CCCCCCCCCCOC(=O)c1ccccc1C(=O)OCCCCCCCC | inactive | 
C=CC(C)(CCC=C(C)C)OC=O (stereo unspecified) | inactive | 
CC(CO)Oc1ccccc1 (stereo unspecified) | inactive | 
CC(C)=CCC1=C(O)c2ccccc2C(=O)C1=O | inactive | 
OC12N=C(c3ccccc3)SC1Cc1cc(Cl)ccc12 (stereo unspecified) | inactive | 
O=C(O)c1cc(=O)c2ccccc2o1 | inactive | 
CC(=O)c1ccc(C(C)=O)cc1 | inactive | 
CC[N+](CC)(CC)CCOC(=O)C(C1CCCC1)C1CCCC1 | inactive | 
CC(C)(C)CC(C)(C)c1ccc(Nc2ccc(C(C)(C)CC(C)(C)C)cc2)cc1 |  | -3.55% [at 6.97 µM] (inactive)
NC(=O)c1cccc([N+](=O)[O-])c1 | inactive | 
